Source: PubChem (National Center for Advancing Translational Sciences (NCATS))
This excerpt belongs to a sample that is enriched for hits.
LmPK inhibitor – inhibitors of Leishmania mexicana pyruvate kinase; Q27686; purified LmPK, Kinase-Glo ATP luminescence, 1 h; Potency, µM (top dose mostly 57.5 µM), for the others: at the highest dose activity change, negative = inhibition, hits mostly inhibitors; 0.37% of 290,000 active; AID 1721; also: potency is read from the fitted curve at half-maximal effect; % is scaled to controls: 0 for no effect and ±100 for the full control effect
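Pyruvate kinase activity monitored as ATP production (luciferase luminescence). Conditions: 0.1 nM enzyme, 0.5 mM PEP, 0.1 mM ADP, 1 h, RT; normalized against uninhibited and no-enzyme wells.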
CHX counter – affects cycloheximide protein synthesis inhibition readout, counter-screen; cell reporter, cycloheximide protein synthesis inhibition counterscreen; max response, %; 12% of 300,000 active; in the data active = max response mostly above about 13%, no sharp cut-off; inactive = mostly below about 14%; also: read at 38.3 µM for the half of the compounds with a filed dose; 0% is about no effect
Giardia FBPA inh – blocks Giardia fructose-bisphosphate aldolase activity; AID 2451; A8B2U2; Potency, µM (highest dose often 59.6 µM), without a hit: top-dose activity, negative = inhibition, actives largely listed as inhibitors; purified Giardia FBPA; 0.71% of 290,000 active; also: potency is read from the fitted curve at half-maximal effect; % is scaled to controls: 0 for no effect and ±100 for the full control effect; nearly all actives have a fitted effect of over 55% in size
Target sequence (A8B2U2 whole entry, looked up): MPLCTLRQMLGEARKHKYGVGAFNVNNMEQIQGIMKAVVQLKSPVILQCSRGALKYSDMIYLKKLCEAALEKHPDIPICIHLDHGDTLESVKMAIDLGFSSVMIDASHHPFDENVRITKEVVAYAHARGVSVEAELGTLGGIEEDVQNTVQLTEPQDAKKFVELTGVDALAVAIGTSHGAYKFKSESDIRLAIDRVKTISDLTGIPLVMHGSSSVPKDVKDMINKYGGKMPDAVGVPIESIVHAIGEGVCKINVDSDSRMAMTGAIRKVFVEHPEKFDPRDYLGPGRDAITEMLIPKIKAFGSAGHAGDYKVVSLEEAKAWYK
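40 nM FBPA preincubated 10 min at RT with compound (up to 57.5 uM final), then substrate plus GAPDH/TPI/NAD/arsenate coupling and diaphorase/resazurin added. Fluorescence read after 20 min at RT, 525/598 nm.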
Shiga toxin inh – inhibitors of Shiga toxin in Vero cells; Vero cells, Shiga toxin protein synthesis inhibition reporter; inhibition, % at 38.7 µM; 9.2% of 290,000 active; in the data active = inhibition mostly above about 28%, no sharp cut-off; inactive = mostly below about 43%; also: 0% is about no effect
Tb PYK inh – T. brucei pyruvate kinase inhibition; Q57TT1; TbPYK enzyme, Kinase-Glo Plus ATP luminescence, 45 min; Potency, µM (titrated, usually from 76.8 µM), for the others: top-dose activity, negative = inhibition, hits mostly inhibitors; 0.12% of 410,000 active; AID 624173; also: potency is read from the fitted curve at half-maximal effect; % is scaled to controls: 0 for no effect and ±100 for the full control effect; nearly all actives have a fitted effect of over 50% in size
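Quantitative HTS: titrated library compounds versus trypanosomal pyruvate kinase in TEA buffer (pH 7.2) containing KCl, MgCl2, BSA and Tween-20. Reactions were initiated with ADP, 130 uM final. Kinase-Glo Plus luminescence was read after 45 min at RT.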
RE007 growth inh – less growth of the S. pombe RE007 Vpr strain | S. pombe RE007 Vpr strain, BacTiter-Glo ATP luminescence, 24 h | Potency, µM (titrated, usually from 92.2 µM), for the others: at the top dose activity change, negative = less growth, hits mostly inhibitors | 0.21% of 360,000 active | AID 651644; active = well fitted falling curve with a large enough effect; also: potency is read from the fitted curve at half-maximal effect; % is scaled to controls: 0 for no effect and ±100 for the full control effect; nearly all actives have a fitted effect of over 50% in size
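Fission yeast RE007 carrying one integrated HIV-1 vpr copy, seeded at OD 0.01 in PMG+AL medium with 23 nL pinned compound. Grown 24 h at 30 degrees; viability read by BacTiter-Glo luminescence after 5 min.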
An asterisk follows results filed as active; i = inactive; ? = inconclusive; . = no result given; + = active, no number; [ ] = dose if it differs, or a comment. Unless noted, calls follow the shape of the dose curve; as a rule, active = well fitted curve in the direction sought with a large enough effect; inconclusive = small, poorly fitted or top-dose-only effect, or another doubt; inactive = no such curve, though single readings can be large; an effect the other way counts as inactive or inconclusive.

SMILES	LmPK inhibitor	CHX counter	Giardia FBPA inh	Shiga toxin inh	Tb PYK inh	RE007 growth inh
C=CCNC(=S)NNC(=O)c1cccn(Cc2ccc(Cl)cc2Cl)c1=O	2.6%	-1.5	7.5%	-19.3	11.2µM*	-3.7%
O=C(Nc1ccccc1Br)c1ccc2nccnc2c1	-20.0%	35.3	4.8%	46.3*	-3.9%	-17.8%
Cc1nnc(SCC(=O)Nc2sc3c(c2C#N)CCCCC3)n1N	-2.4%	19.6*	-15.9%	51.4*	-7.9%	7.1%
O=C(Nc1ccc2c(c1)OCCO2)C(=O)c1c[nH]c2ccccc12	-19.9%	28.9	.	20.8*	-11.3%	-1.8%
CN(C)/C=C1\N=C(c2ccc3c(c2)OCO3)OC1=O	-5.0%	27.5*	-0.7%	63.9*	1.8%	-0.9%
Cc1ccccc1Nc1nnc(SCC(=O)NC(=O)Nc2ccc3c(c2)OCCO3)s1	-0.2%	62.5*	-0.2%	50.3*	.	.
C[C@@H]1CCCCO[C@@H](CN(C)S(=O)(=O)c2ccc(Cl)cc2)[C@@H](C)CN([C@H](C)CO)C(=O)c2cc(N(C)C)ccc2O1	.	.	.	.	-0.5%	-12.6%
CCCN(CCC)c1nn2c(=O)c(C(=O)NCc3cc(Br)ccc3OC)cnc2s1	.	.	.	.	-1.4%	.
CCc1ccc(Nc2ncccc2C#N)cc1	-27.9%	28.2*	0.8%	24.9	13.8%	-13.9%
COc1ccc(N=Nc2c(N)n[nH]c2N)cc1	3.3%	27.1*	5.4%	45.0*	-0.8%	2.3%
Cc1ccc2onc(CNC(=O)NCc3ccc(Cl)cc3)c2c1	.	.	.	.	3.4%	.
O=C(O)CSc1cc(NS(=O)(=O)c2ccc(Br)cc2)c2ccccc2c1O	3.55µM*	8.7	7.08µM*	29.2	?	-8.8%
C[C@H]1COc2cccc(N3CCC[C@H]3CO)c2S(=O)(=O)N1	.	.	.	.	7.3%	3.8%
CCC/C(=N\NC(=O)C1CC1)c1ccccc1	.	.	.	.	-0.7%	8.5%
O=C(Nc1ccc([N+](=O)[O-])cc1)Nc1ccc([N+](=O)[O-])cc1	.	.	.	.	-6.7%	.
CCc1ccc(NCc2cc3ccc(OC)cc3n(CC(=O)Nc3ccc(F)cc3F)c2=O)cc1	.	.	.	.	-3.7%	.
CCC(C)NC(=O)Nc1ccc(Br)cc1 (configuration not stated)	-1.7%	32.4*	-3.6%	79.4*	1.5%	-18.4%
COc1ccc(C2CC(c3cccs3)=NN2S(=O)(=O)c2ccc(C)cc2)cc1 (configuration not stated)	.	.	.	.	0.0%	0.0%
CCOc1nc(-c2ccc(C)cc2)ccc1-c1noc(-c2cccnc2)n1	-3.0%	-2.0	6.6%	-4.2	.	.
O=C(c1c(F)cccc1F)N(Cc1ccccn1)C1CC1	0.1%	23.8*	-2.0%	56.5	4.0%	3.2%
CCOCCCNC(=O)c1ccc(OC)cc1	-0.9%	21.2*	-0.3%	32.1	13.5%	1.8%
CN(C)S(=O)(=O)c1cccc(COc2ncnc3c(Cl)cc(Cl)cc23)c1	1.5%	-0.7	-2.5%	-4.9	0.0%	9.5%
COc1ccc(N=C2C(=Nc3ccc(OC)cc3)N(c3ccccc3)C(=S)N2C(=O)c2ccc(Cl)cc2)cc1	-3.3%	42.6*	-0.4%	63.2*	.	-10.0%[3.69 µM]
Cc1cc(C)c2oc(C(=O)Nc3ccc(S(=O)(=O)Nc4ncccn4)cc3)cc(=O)c2c1	.	.	.	.	0.5%	.
Cc1ccc(Nc2nnc(SCC(=O)Nc3cccc(S(=O)(=O)NC4=NCCCCC4)c3)s2)cc1	0.0%	15.1*	-13.5%	17.6	-10.9%	-5.1%
SMILES	LmPK inhibitor	CHX counter	Giardia FBPA inh	Shiga toxin inh	Tb PYK inh	RE007 growth inh
CCOc1ccc2nc(NC(=O)c3ccccn3)sc2c1	?	24.2*	?	45.1*	-11.4%	14.1µM*
Cc1ccc(/C(N)=N/OC(=O)c2ccc(C)cc2Cl)cc1	-7.5%	80.5*	-9.4%	25.7*	-10.1%	?
CCCCOc1ccc(C(=O)NCC(=O)NNC(=O)c2ccco2)cc1	.	.	.	.	1.3%	-1.6%
COc1ccc(CNC(=O)c2cnc3sc(N4CCCC4)nn3c2=O)cc1OC	.	.	.	.	-7.2%	.
CC(CCN(C)C)OC(=O)c1ccc(C(C)c2ccccc2)o1 (configuration not stated)	7.0%	18.4*	-2.3%	50.2	-0.3%	79.8%
COCCCNC(=O)CN1C(=O)COc2ccc(S(=O)(=O)N3CCCC3)cc21	.	.	.	.	1.0%	.
COC(=O)c1ccccc1NC(=O)c1cccc(NC(=O)c2ccc(Br)o2)c1C	-5.2%	-1.7	4.3%	10.2	3.7%	7.5%
c1ccc2sc(Nc3nc4cc5c(cc4s3)OCO5)nc2c1	-1.8%	119.4*	-1.3%	116.7*	-18.8%	-3.2%
O=C(CSc1nnc(-c2ccco2)o1)c1ccc(F)c(F)c1	-6.7%	7.0	0.8%	21.5	7.6%	0.6%
Cc1ccc(NC(=O)c2c(C)noc2C)cc1	1.1%	-2.2	2.7%	-20.6	-7.3%	-10.1%
O=c1[nH]c(=S)n(C2CC2)c(O)c1C=NCc1ccc(F)cc1	-0.2%	0.8	17.3%	-11.9	2.3%	-3.4%
Clc1ccc(Cc2ccc(Cl)nn2)c(Cl)c1	-4.3%	-4.3	-1.3%	-9.0	3.6%	9.5%
COc1ccc(N2CCN(C(=O)COC(=O)CSc3ccccc3)CC2)cc1	.	.	.	.	6.8%	?
O=C(c1ccc2c(c1)OCCO2)N(Cc1cccnc1)c1nc2c(F)cccc2s1	.	.	.	.	0.6%	.
O=C(Cc1ccccc1)Nc1ccc2[nH]ncc2c1	-0.6%	20.7*	5.0%	22.5	-3.7%	6.6%
O=C1NC(=O)C(=Cc2ccc(-c3ccc(F)cc3O)o2)C(=O)N1	-1.4%	13.7*	3.9%	17.2	?	8.6%
COc1ccc(-c2cc(-c3cc(C)ccc3O)[nH]n2)cc1	-2.2%	49.0*	-9.4%	80.3*	-5.0%	?
Cc1cc(C(=O)N/N=C/c2c(C)[nH]n(-c3ccccc3)c2=O)n[nH]1	-2.7%	8.8	-8.7%	-6.7	4.3%	-6.5%
O=C(CSc1nnc(-c2ccccc2Cl)o1)Nc1ccc2c(c1)OCCO2	-0.2%	13.8	-5.2%	12.7	-7.2%	-11.4%
O=C(Nc1ccc2[nH]ncc2c1)c1ccccc1	-6.7%	22.5*	-5.5%	25.2	-2.3%	-14.5%
Cc1cccc(-c2nc(SCC(=O)Nc3cccc(C(F)(F)F)c3)n3[nH]c(=O)cc3n2)c1	.	.	.	.	-0.1%	.
Cc1ccc(NC(=O)N2CCC(=O)N2)cc1	-4.8%	36.9*	-9.3%	76.8*	-20.5%	-20.3%
O=C(CN(c1ccc(F)cc1)S(=O)(=O)c1ccc2c(c1)OCCO2)Nc1ccccc1	10.2%	19.8*	1.7%	29.5	.	0.6%[3.69 µM]
CCn1c(=O)cc(SCC(=O)NCCc2ccc(OC)cc2OC)c2ccccc21	.	.	.	.	-7.8%	.
Cc1ccc(-c2cnn(-c3cccc(C(F)(F)F)c3)c2N)cc1	-5.1%	40.5*	-1.8%	89.4*	0.9%	16.7%
